Assay [1] is described as follows: Validation of Assay for Modulators of Lamin A Splicing (AID 1459; active = well fitted curve in the direction sought with a large enough effect in the signal ratio; the % refers to the signal ratio;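 also: cells exposed to compound for two days before reading; 0% is about no effect; ratio rise marks activators and ratio drop marks inhibitors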). To be noted: Lamin A splicing dual RFP/GFP fluorescence reporter; series mostly up to 9.22 µM. In a few lines:
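Dual-reporter HeLa S3 line (lamin A-EGFP minigene, DsRed2) treated with compounds 48 hrs, 0.5% DMSO final. Endpoint: EGFP/DsRed2 total intensity ratio from laser-scanning microplate cytometry.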

Assay [2] addresses DNA repair nuclease/redox regulator APEX1 (Homo sapiens) (UniProt P27695). Briefly: qHTS Validation Assay for Inhibitors of the Human Apurinic/apyrimidinic Endonuclease 1 (APE1) (AID 1705; also: potency is read from the fitted curve at half-maximal effect;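 as to activity change, negative = inhibition: TAMRA fluorescence gain over two minutes as APE1 cuts a quenched THF abasic duplex; % is scaled to controls: 0 for no effect and ±100 for the full control effect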). Conditions: purified APE1 endonuclease activity, fluorescence, titration; series mostly up to 57.1 µM. In a few lines:
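Substrate: 50 nM final fluorophore/quencher THF-abasic duplex. Enzyme preincubated with compounds 15 min, RT. Progress derived from fluorescence difference, third minus first kinetic read.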

Assay [3] can be described thus: Counterscreen for APE1 Inhibitors: Fluorescent Dye Displacement Validation Assay (AID 1707).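 Also: plate controls were ThO with dsDNA and no compound for no effect and ThO without dsDNA for full effect.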 To be noted: fluorescent dye displacement from DNA; series mostly up to 57.1 µM. In a few lines: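 Reaction mixture of 250 nM Thiazole Orange and 50 nM double-stranded abasic-site DNA was dispensed, compounds were pin-transferred, and fluorescence was read at endpoint (480 nm ex, 540 nm em). Reduced fluorescence indicated dye displacement by DNA binding.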

The target of assay [4] is Endonuclease 4 (Escherichia coli (strain K12)) (UniProt P0A6C1). Kind of assay: Counterscreen for APE1 Inhibitors: qHTS Validation Assay for Inhibitors of Endonuclease IV (AID 1708). Also: % is scaled to controls: 0 for no effect and ±100 for the full control effect. To be noted: E. coli endonuclease IV, DNA cleavage fluorescence; series mostly up to 57.1 µM. In a few lines: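 Conditions: 2 nM enzyme, 50 nM TAMRA/BHQ-2 substrate, pH 7.5 Tris buffer with 2 mM MgCl2, RT. Compound preincubation 15 min; readout three fluorescence reads 60 s apart, third-minus-first.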

Assay [5] in a line: qHTS for differential inhibitors of proliferation of Plasmodium falciparum line 7G8 (AID 1815).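 Also: parasite growth measured after three days of incubation.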 Also: potency is read from the fitted curve at half-maximal effect.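 As to activity change, negative = inhibition: plate controls were vehicle wells for no effect and reference inhibitor wells for full effect.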 Conditions: Plasmodium falciparum 7G8 proliferation inhibition; series mostly up to 28.7 µM.
Assay [6] can be described thus: qHTS for differential inhibitors of proliferation of Plasmodium falciparum line GB4 (AID 1816).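 Also: parasite growth measured after 72 h incubation.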 Also: potency is read from the fitted curve at half-maximal effect.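 As to activity change, negative = inhibition: 0% = vehicle DMSO and -100% = reference inhibitor.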 Conditions: Potency: Plasmodium falciparum GB4 proliferation inhibition; series mostly up to 28.7 µM.
Assay [7] in a line: qHTS for differential inhibitors of proliferation of Plasmodium falciparum line 3D7 (AID 1876).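 Also: parasite growth measured after three days of culture; 0% = vehicle wells and -100% = reference inhibitor wells.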 Conditions: P. falciparum 3D7 proliferation inhibition; series mostly up to 28.7 µM.
Assay [8] in a line: qHTS for differential inhibitors of proliferation of Plasmodium falciparum line D10 (AID 1877).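 Also: parasites grown with compound for 72 h before DNA staining; plate controls were vehicle wells for no effect and reference inhibitor wells for full effect.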 To be noted: series mostly up to 28.7 µM.
Assay [9] is described as follows: qHTS for differential inhibitors of proliferation of Plasmodium falciparum line Dd2 (AID 1882).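 Also: plate controls were DMSO vehicle for no effect and 0.29 µM artemisinin for full effect; nearly all actives have a fitted effect of over 65% in size.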 Conditions: Potency: Plasmodium falciparum Dd2 proliferation inhibition; series mostly up to 28.7 µM. In a few lines: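 SYBR Green DNA fluorescence (ex 485, em 535 nm) after overnight lysis quantifies parasite growth; compound exposure lasted 72 h at 37 C on infected red cells at 2.5% hematocrit, 0.3% parasitemia (final). Artemisinin 0.29 uM and vehicle wells define normalization.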

Assay [10] in a line: qHTS for differential inhibitors of proliferation of Plasmodium falciparum line W2 (AID 1883).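 Also: parasites grown with compound for 72 h before lysis and staining; 0% = vehicle wells and -100% = control inhibitor wells.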 Conditions: Potency: Plasmodium falciparum W2 proliferation inhibition; series mostly up to 28.7 µM.
The nature of assay [11]: qHTS for differential inhibitors of proliferation of Plasmodium falciparum line HB3 (AID 1886).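 Also: parasites grown with compound for 72 h before SYBR Green readout.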 Also: potency is read from the fitted curve at half-maximal effect.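 As to activity change, negative = inhibition: plate controls were vehicle for no effect and reference inhibitor for full effect.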 To be noted: Potency: Plasmodium falciparum HB3 proliferation inhibition; series mostly up to 28.7 µM.
Assay [12] deals with Ferritin light chain (Equus caballus) (UniProt P02791). Briefly: qHTS Validation Assay for Identification of Novel General Anesthetics (AID 2323). Also: % is scaled to controls: 0 for no effect and ±100 for the full control effect. Conditions: horse apoferritin, anesthetic-site fluorescent probe displacement; series mostly up to 76.9 µM. In a few lines:
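Normalized fluorescence response, scaled between free 1-AMA and 1-AMA/apoferritin complex, fitted to a four-parameter Hill equation for concentration-effect values. Binding mix: 10 uM horse-spleen apoferritin, 50% saturated 1-AMA in PBS; read 380/535 nm after 10 min.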

Assay [13] has as its target Alpha-galactosidase A (Homo sapiens) (UniProt P06280). Kind of assay: Counterscreen for Glucocerebrosidase Inhibitors: qHTS Assay for Human alpha-Galactosidase at pH 4.5 (AID 992). Also: 0% is about no effect. Conditions: purified enzyme, fluorogenic substrate; series mostly up to 76.9 µM. In a few lines: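 Steps: enzyme (2 nM final), then compound across 0.7 nM to 77 uM, then 80 uM fluorogenic galactopyranoside substrate; incubate 20 min at room temperature; quench at pH 10; measure fluorescence at 365/440 nm.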

Assay [14] can be described thus: Cell Viability - LYMP1-002 - Assay at 24 hr (AID 993). Also: % is scaled to controls: 0 for no effect and ±100 for the full control effect. To be noted: LYMP1-002 lymphoblastoid cells viability; series mostly up to 92.2 µM. In a few lines: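 Acute toxicity is measured as concentration-dependent loss of cellular ATP in a human lymphoblastoid line (Coriell LYMP1-002) after 24 h treatment in complete medium. ATP is quantified by luciferase luminescence and AC50 derived by Hill modelling.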

A short description of assay [15]: Cell Viability - LYMP1-002 - Assay at 40 hr (AID 994).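 Also: 0% = DMSO only and full inhibition = 92 µM tetraoctylammonium bromide; nearly all actives have a fitted effect of over 60% in size.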 To be noted: LYMP1-002 lymphoblastoid cell viability; series mostly up to 92.2 µM. In a few lines:
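Cells are plated at 2500 per well and rested 5 hr at 37 C. Compounds are added and incubated 40 hr at 37 C. CellTiter-Glo reagent is added for 30 min at room temperature before luminescence is read.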

For assay [16], the target named is alpha-glucosidase (Oryza sativa, rice) (UniProt Q653V4). Kind of assay: Counterscreen for Glucocerebrosidase Inhibitors: qHTS Assay for Rice alpha-Glucosidase at pH 5.0 (AID 997).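 Also: 0% = full activity with enzyme and -100% = basal without enzyme.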 Conditions: rice alpha-glucosidase enzyme activity; series mostly up to 76.9 µM. In a few lines:
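Endpoint fluorogenic assay at pH 5.0: compounds (0.7 nM to 77 uM) titrated against 4 nM rice enzyme and 400 uM 4-MU-alpha-glucoside for 20 min at room temperature; NaOH/glycine stop, read ex 365/em 440 nm, Hill-fitted AC50.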

Assay [17] concerns the target Alpha-galactosidase (Coffea arabica) (UniProt Q42656). Briefly: Counterscreen for Glucocerebrosidase Inhibitors: qHTS Assay for Coffee Bean alpha-Galactosidase at pH 5.9 (AID 998).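 Also: plate controls were uninhibited enzyme for no effect and no-enzyme basal signal for full effect.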 To be noted: coffee bean alpha-galactosidase enzyme assay; series mostly up to 76.9 µM. In a few lines: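 Enzyme 2 nM + cpd (0.7 nM–77 uM titration) + 4-MU-alpha-Gal 80 uM, pH 5.9 citrate/Tween-20, RT 20 min, NaOH/glycine stop pH 10, fluor 365/440. Normalized to no-enzyme and full-activity controls; Hill-fit AC50.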

A short description of assay [18]: qHTS Assay for Lipid Storage Modulators (AID 1519; calls by dose curve). Conditions: Drosophila S3 cells, BODIPY lipid droplet/cell ratio, laser cytometry, cells loaded with oleic acid. In a few lines:
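Cells seeded at 5,000 per well were treated with compounds over a concentration series and loaded with oleic acid (400 uM, as added). Lipid droplet fluorescence (488 nm excitation, 500-530 nm channel) was read by laser-scanning cytometry and normalized to 20 uM Triacsin C.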

Assay [19] is described as follows: qHTS Assay for Identification of Small Molecule Inducers of Hypoxia Response (AID 2120; active = well fitted curve in the direction sought with a large enough effect in the signal ratio, with a control signal flat, not every such curve was filed as active; the % refers to the signal ratio; also: 0% is about no effect). Conditions: hypoxia response reporter cells, beta-lactamase ratio readout; series mostly up to 104 µM. In a few lines:
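Cell-based qHTS for reporter induction: hypoxia response element controlled beta-lactamase in ME-180 cells. Compounds incubated 17 h at 37 degrees C; activity from blue/green (460/530 nm) ratio, inducers ranked by AC50.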

The nature of assay [20]: qHTS Assay for Modulators of Human Peripheral Myelin Protein 22 (PMP22) Expression/Activity (AID 1967; active = well fitted curve in the direction sought with a large enough effect in the signal ratio; the % refers to the signal ratio;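 also: 0% = untreated cells and 100% end not stated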). Conditions: Cell-based PMP22 reporter, dual-color luciferase ratio, mouse Pmp22 promoter in mouse Schwann cells; series mostly up to 115 µM. In a few lines: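 Engineered MSC80 cells, Pmp22-promoter green and EF-alpha red luciferase reporters; 24h compound treatment at 37 °C. Concentration-response fits on green, red and ratio signals, each overlap-corrected, with %Activity normalized to untreated wells.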

The mark [21] stands for this setting: measured here: cell count channel max response.
Setting [22] is: measured here: lipid channel max response.

Values joined by “and” are separate entries in the source; they are usually repeats but may differ in a detail not shown here. Identical values can stand only once. Results filed as inconclusive are left out. Active and inactive are the calls of the source. Unless noted, calls follow the shape of the dose curve; as a rule, active = well fitted curve in the direction sought with a large enough effect; inconclusive = small, poorly fitted or top-dose-only effect, or another doubt; inactive = no such curve, though single readings can be large; an effect the other way counts as inactive or inconclusive.

Chain of Alpha-galactosidase (Coffea arabica) (Q42656 whole entry, looked up): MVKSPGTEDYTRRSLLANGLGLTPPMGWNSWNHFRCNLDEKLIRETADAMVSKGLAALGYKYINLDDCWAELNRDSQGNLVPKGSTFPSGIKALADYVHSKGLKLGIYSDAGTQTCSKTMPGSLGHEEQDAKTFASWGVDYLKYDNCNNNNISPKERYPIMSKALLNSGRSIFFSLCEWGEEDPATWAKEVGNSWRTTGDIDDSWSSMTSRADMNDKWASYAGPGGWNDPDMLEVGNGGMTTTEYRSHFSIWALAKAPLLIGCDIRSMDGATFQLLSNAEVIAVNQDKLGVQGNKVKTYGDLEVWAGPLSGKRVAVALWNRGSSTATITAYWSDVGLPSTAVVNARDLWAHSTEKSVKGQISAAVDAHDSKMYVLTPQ
Chain of DNA repair nuclease/redox regulator APEX1 (Homo sapiens) (P27695 whole entry, looked up): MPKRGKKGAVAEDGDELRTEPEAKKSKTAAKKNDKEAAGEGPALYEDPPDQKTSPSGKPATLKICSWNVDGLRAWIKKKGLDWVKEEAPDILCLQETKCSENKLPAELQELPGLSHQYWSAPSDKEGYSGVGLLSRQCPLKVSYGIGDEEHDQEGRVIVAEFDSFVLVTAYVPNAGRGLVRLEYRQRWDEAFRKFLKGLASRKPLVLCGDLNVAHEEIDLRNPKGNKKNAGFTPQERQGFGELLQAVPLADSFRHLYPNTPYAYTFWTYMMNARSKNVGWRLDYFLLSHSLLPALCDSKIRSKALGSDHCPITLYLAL
Chain of Alpha-galactosidase A (Homo sapiens) (P06280 whole entry, looked up): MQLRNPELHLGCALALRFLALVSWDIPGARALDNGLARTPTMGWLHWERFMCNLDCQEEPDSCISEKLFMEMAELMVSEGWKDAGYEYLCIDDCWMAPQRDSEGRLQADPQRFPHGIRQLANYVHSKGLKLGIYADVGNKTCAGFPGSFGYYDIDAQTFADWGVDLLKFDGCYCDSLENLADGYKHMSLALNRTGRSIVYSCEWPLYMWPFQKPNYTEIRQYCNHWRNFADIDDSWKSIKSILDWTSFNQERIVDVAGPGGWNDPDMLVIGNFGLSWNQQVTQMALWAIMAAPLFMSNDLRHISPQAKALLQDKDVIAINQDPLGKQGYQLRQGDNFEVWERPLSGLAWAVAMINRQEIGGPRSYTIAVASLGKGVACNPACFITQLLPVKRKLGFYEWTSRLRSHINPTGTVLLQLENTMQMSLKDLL
Chain of Ferritin light chain (Equus caballus) (P02791 2-175 limits assumed): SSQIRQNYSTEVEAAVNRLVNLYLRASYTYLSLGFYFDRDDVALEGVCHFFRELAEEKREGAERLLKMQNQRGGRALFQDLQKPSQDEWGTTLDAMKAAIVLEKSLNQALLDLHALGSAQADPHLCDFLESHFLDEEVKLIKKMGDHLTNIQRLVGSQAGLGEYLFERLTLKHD

For `CCC1(c2ccc(N)cc2)CCC(=O)NC1=O` (stereo not given), the result in assay [1], in assay [3], in assay [4] and in assay [12] was inactive. Further, the Potency entry in [2], in assay [5], in assay [6], in assay [7], in assay [8] and in [9] was “inactive” in each case. Further, the Potency entry in assay [10] and in assay [11] was “inactive” throughout.

For the compound `C[C@]12CCC(=O)C=C1CC[C@@H]1[C@@H]2CC[C@]2(C)C(=O)CC[C@@H]12`, the compound was classed as inactive in assay [13], in assay [16], in assay [17], in assay [1], in assay [3] and in assay [4]. The compound was classed as inactive in assay [12]. The Potency entry in [14], in assay [15], in [2], in [7], in assay [9] and in assay [11] was “inactive” throughout. Besides, the activity change, negative = inhibition in assay [18] (at 57.5 µM (top of the series)) was 0.917% (inactive). Also, the max response in assay [18] (setting [21]) was 67.2%; in [18] (setting [22]), 68.1%.

Take `O=c1oc2ccccc2c(O)c1Cc1c(O)c2ccccc2oc1=O`: the activity change, negative = inhibition in assay [18] (at 25.7 µM (top of the series)) was 0.983% (inactive). The max response is -11.3% in assay [18] (setting [21]) and -10.4% in assay [18] (setting [22]).

Take `COP(=S)(OC)Oc1ccc(SC)c(C)c1`: the Potency result in assay [14] and in [15] was “inactive” in each case. In addition, the activity change, negative = inhibition in assay [18] (at 57.5 µM (top of the series)) is 5.63% (inactive). The max response came out at 23% in assay [18] (setting [21]) and 29.4% in assay [18] (setting [22]). Moreover, the result in assay [19] was inactive.

With `Cc1ccc(C(=O)c2ccc(CC(=O)O)n2C)cc1`, the activity change, negative = inhibition in assay [18] (at 25.7 µM (top of the series)) was -1.39% (inactive). The max response in [18] (setting [21]) is -5.63%; in assay [18] (setting [22]) it was -8.93%.

Regarding `NCCc1ccc(O)cc1`, the compound was called inactive in [13], in assay [16], in [17], in assay [1], in [3] and in assay [4]. Moreover, the outcome in assay [20] and in assay [12] was inactive. Also, the Potency result in [14], in assay [15], in [2], in [5], in assay [6] and in [7] was “inactive” in each case. The Potency entry in [8], in [9], in assay [10] and in assay [11] was “inactive” each time.

Take `CC[N+](CC)(CC)CCOc1cccc(OCC[N+](CC)(CC)CC)c1OCC[N+](CC)(CC)CC`: the call in assay [17] and in assay [4] was inactive. Moreover, in assay [18] (at 25.7 µM (top of the series)), the activity change, negative = inhibition was 0.548% (inactive). Also, the max response in assay [18] (setting [21]) is -4.51%; in assay [18] (setting [22]), -4.34%.

For `COC(=O)C(c1ccccc1)C1CCCCN1` (stereo not given), the Potency result in assay [14] and in assay [15] was “inactive” each time. Besides, the result in assay [19] was inactive.

In the case of `Cn1c(=O)c2[nH]cnc2n(C)c1=O`, the compound was classed as inactive in [17] and in [3]. The activity change, negative = inhibition in assay [18] (at 25.7 µM (top of the series)) is -0.949% (inactive) and -1.67% (inactive); in [18] (at 57.5 µM (top of the series)), 8.67% (inactive). Also, the max response in assay [18] (setting [21]) was -7.33% and -5.65% and 13.2%; in assay [18] (setting [22]) it was -6.71% and -6.91% and 31.3%.

Take `CC(NC(C)(C)C)C(=O)c1cccc(Cl)c1` (stereo not given): the compound was called inactive in assay [1], in assay [3], in assay [4], in assay [20] and in [12]. The activity change, negative = inhibition in assay [18] (at 57.5 µM (top of the series)) was 9.02% (inactive) and 0.884% (inactive). For the same compound, the max response in assay [18] (setting [21]) is 11.7% and -20.3%; in [18] (setting [22]) it was 23.1% and -17.7%. The Potency result in assay [2], in [7], in assay [8] and in assay [11] was “inactive” in each case. Besides, the Potency in assay [6] was 12.6 µM (active).

Consider `O=C1c2ccccc2C(=O)c2ccccc21`, for which, in assay [18] (at 57.5 µM (top of the series)), the activity change, negative = inhibition was 11.7% (inactive). In addition, the max response in assay [18] (setting [21]) amounted to 14.4%; in assay [18] (setting [22]), 29.4%.

Take `C=C(C)[C@H]1CN[C@H](C(=O)O)[C@H]1CC(=O)O`: the activity change, negative = inhibition in [18] (at 57.5 µM (top of the series)) is 0.0201% (inactive). Moreover, the figures for the max response in assay [18] (setting [21]) and in [18] (setting [22]) were -9.16% and -9.1%, respectively. Besides, the Potency entry in [2], in [5], in [6], in assay [7], in assay [8] and in [9] was “inactive” each time. The Potency result in [10] and in assay [11] was “inactive” throughout. Besides, the result in assay [3] and in assay [12] was inactive.

Take `CCCCC/C=C\C/C=C\C/C=C\C/C=C\CCCC(=O)NCC(=O)O`: the result in assay [13], in assay [16], in assay [17], in [1], in assay [3] and in [12] was inactive. The activity change, negative = inhibition in assay [18] (at 57.5 µM (top of the series)) is -0.69% (inactive). The max response in [18] (setting [21]) stood at 64.5%; in assay [18] (setting [22]), 63.6%. Also, the Potency in assay [2] was 28.2 µM (active); in [5], 14.1 µM (active); in assay [6] it was 14.1 µM (active); in assay [11], 14.1 µM (active). Besides, the Potency result in assay [9] is “inactive”.

The values are drawn from PubChem BioAssay (NCATS).
